# NOMO-1 viab = STK33 inhibitor candidate reducing NOMO-1 cell viability; 37,000 tested, 7.5% active; NOMO-1 AML viability, CellTiter-Glo luminescence, 72 h; inhibition, % (no concentration beside the values); in the data active means inhibition above about 80%; inconclusive means no clear call, values can overlap the other calls
# PD-1 reverse act = reversal of PD-1 mediated T-cell inhibition | primary human CD4 T cells, PD-L1 beads, CellTiter-Glo 96 h | AID 2316 | 29,000 tested, under 10 active | activation, % (test concentration not listed); call rule not given here;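 further: 0% = median vehicle wells and 100% = positive control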
# Shh pathway inh = blocks Sonic Hedgehog signaling | inhibition, % (concentration not given with the values) | 22,000 tested, 2.1% active | Shh-LIGHT2 Gli-luciferase reporter, 30 h | AID 2313;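 active means mean inhibition across valid replicates above about 65%, limit read from the data; inconclusive means mean under the limit, yet half or more replicates past it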;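 further: pathway switched on by Shh-conditioned medium diluted 1 in 25 in low serum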
# * marks the source's active call; other numbers are inactive results; ? = inconclusive; nt = not tested or not shown. An excerpt weighted towards active compounds, which were near 7.7% of everything screened.
SMILES,NOMO-1 viab,PD-1 reverse act,Shh pathway inh
COc1ccc([N+](=O)[O-])cc1CSc1nnc(-c2ccccc2)n1-c1ccccc1,26,1,nt
Cc1ccc(S(=O)(=O)c2ccc(C)cc2)cc1,-2,0,7
CCCCC(=O)O[C@H]1CCC2C3CCc4cc(O)ccc4C3CC[C@@]21C (some centres not stated),54,nt,61
O=[N+]([O-])c1ncn(Cc2ccccn2)n1,-17,1,nt
C[C@@H]1CN([C@H](C)CO)C(=O)Cc2cc(NC(=O)Nc3ccc(F)cc3)ccc2O[C@@H]1CN(C)Cc1ccc(-c2ccccc2)cc1,50,-4,36
CC1(C)CC(C)(c2ccccc2)c2cc(SC#N)ccc2N1 (configuration not stated),114*,-5,108*
COc1ccc(NC(=O)CSc2nc3c(c(C(F)(F)F)n2)CCCC3)c([N+](=O)[O-])c1,13,1,nt
C[C@@H]1CN([C@H](C)CO)C(=O)c2cccc(NC(=O)Nc3ccc(F)cc3)c2O[C@@H]1CN(C)Cc1ccc(-c2ccccc2)cc1,82*,-2,10
CCOC(=O)CSc1ncnc2scc(-c3ccc(Cl)cc3)c12,2,0,nt
C[C@@H]1CN([C@H](C)CO)C(=O)c2cc(NC(=O)Nc3ccc(F)cc3)ccc2O[C@H]1CN(C)CC1CCCCC1,52,1,17
COc1ccc(NC(=O)Nc2cccc3c2O[C@@H](CN(C)S(=O)(=O)c2ccc(C)cc2)[C@@H](C)CN([C@H](C)CO)C3=O)cc1,11,-3,94*
CC(C)(C)c1ccc(-c2nnc(SCC(=O)Nc3ccccc3)n2-c2ccccc2)cc1,113*,-2,nt
Clc1ccc(CO/N=C(\Cn2ccnc2)c2ccc(Cl)cc2Cl)c(Cl)c1,110*,nt,104*
COc1ccc(O)c(-c2cnc(=S)[nH]c2-c2cc(OC)ccc2OC)c1,6,-3,16
CCNc1cc(N)[n+](CC)c2n[nH]c(N)c12,106*,0,5
C[C@H]1CN([C@@H](C)CO)C(=O)c2cccc(NC(=O)CCCCCC(=O)Nc3ccccc3N)c2O[C@@H]1CN(C)S(=O)(=O)c1ccccc1,60,0,nt
CC(=O)OC1CCC2C3CCc4cc(O)ccc4C3CCC12C (configuration not stated),99*,nt,?
C(=C\c1nn2c(Cn3cnc4ccccc43)nnc2s1)/c1ccccc1,41,-1,nt
CC(=O)N1c2ccccc2C(C)(c2ccccc2)CC1(C)C (configuration not stated),?,-1,-3
C[C@H](CO)N1C[C@H](C)[C@H](CN(C)Cc2ccc3c(c2)OCO3)Oc2c(NC(=O)Nc3ccc4c(c3)OCO4)cccc2C1=O,?,1,-54
C[C@@H]1CN([C@H](C)CO)C(=O)c2cccc(NC(=O)c3ccc(-c4nccs4)cc3)c2O[C@@H]1CN(C)S(=O)(=O)c1ccccc1,3,-1,17
CC(Sc1nc(-c2ccccc2)c(C#N)c(=O)[nH]1)C(=O)Nc1cccc(Cl)c1 (configuration not stated),22,3,nt
Cc1ccnc(NS(=O)(=O)c2ccc(NC(=O)c3csc4c3CCCC4)cc2)n1,-3,nt,nt
N#CC(C#N)=C(Nc1ccc(Br)cc1)SCc1ccc(F)cc1,112*,-10,109*
CCCCc1c(-c2ccc(OC)cc2)[nH]c2nccnc12,15,-28,-26
SMILES,NOMO-1 viab,PD-1 reverse act,Shh pathway inh
Cc1ccc(C(C)C)c(OC(=O)CS(=O)c2ccc(C(F)(F)F)cc2[N+](=O)[O-])c1 (configuration not stated),130*,-12,nt
CS(=O)(=O)N(CC(=O)Nc1ccc(I)cc1)c1ccc(Cl)cc1Cl,4,0,nt
Cc1ccc(S(=O)(=O)N(C)C[C@H]2Oc3c(NC(=O)Nc4ccc(F)cc4)cccc3C(=O)N([C@@H](C)CO)C[C@H]2C)cc1,98*,-2,14
C[C@@H]1CN([C@@H](C)CO)C(=O)c2cccc(NC(=O)c3cnccn3)c2O[C@H]1CN(C)Cc1ccc(Cl)c(Cl)c1,105*,-8,-12
O=C(CC1(O)C(=O)N(Cc2cccc3ccccc23)c2ccccc21)c1ccccn1 (configuration not stated),111*,-7,nt
C=CC(C)(C)c1[nH]cnc1/C=C1\NC(=O)C(C(C)C)NC1=O (configuration not stated),106*,1,-6
C[C@@H]1CN([C@@H](C)CO)C(=O)c2cccc(NC(=O)Nc3ccc(C(F)(F)F)cc3)c2O[C@@H]1CN(C)Cc1ccc(Oc2ccccc2)cc1,95*,-11,24
CC(C)(C)c1ccc(OCC(O)CN2CCN(CCO)CC2)cc1 (configuration not stated),-8,-1,nt
COC(=O)c1cccc(NC(=O)CSc2nnc(-c3cc(OC)cc(OC)c3)o2)c1,-4,1,nt
Cc1c(CC(=O)O)c(=O)oc2cc(OCC(=O)O)ccc12,-26,2,nt
CCOC(=O)c1c(NC(=S)Nc2cnccn2)sc(C)c1-c1ccccc1,47,2,nt
C[C@@H]1CN([C@H](C)CO)C(=O)c2cc(NC(=O)Nc3ccc(C(F)(F)F)cc3)ccc2O[C@H]1CN(C)S(=O)(=O)c1ccc(Cl)cc1,54,-2,nt
C[C@@H]1CN([C@H](C)CO)C(=O)Cc2cc(NC(=O)Nc3ccccc3)ccc2O[C@@H]1CN(C)Cc1ccc(Cl)c(Cl)c1,99*,-2,11
CC1CCC(C(C)C)C(N(Cc2ccccc2)C(=O)c2cccs2)C1 (configuration not stated),?,-1,4
CNC(=O)CSCc1ccc(Br)cc1,18,0,-57
COc1ccccc1CCNC(=O)c1cc(-c2ccccc2)nc2ccccc12,45,-2,nt
CC(Oc1ccc(-c2ccccc2)cc1)C(=O)Nc1ccccc1[N+](=O)[O-] (configuration not stated),14,1,nt
CCN1C2=C(C(=O)CC(C)(C)C2)C(c2ccc(OC)cc2)C2=C1CC(C)(C)CC2=O,51,-1,5
O=C(CSc1n[nH]c(-c2ccco2)n1)N1c2ccccc2Sc2ccccc21,33,nt,nt
Cc1cc(C(=O)Nc2cccc3c2O[C@H](CN(C)Cc2ccc(C(=O)Nc4ccccc4N)cc2)[C@@H](C)CN([C@@H](C)CO)C3=O)n(C)n1,?,1,nt
COc1ccccc1C1C(C(=O)c2sc(C)nc2C)C(=O)C(=O)N1CCCN1CCOCC1 (configuration not stated),18,1,nt
C[C@@H]1CN([C@@H](C)CO)C(=O)c2cccc(NC(=O)Nc3ccc(F)cc3)c2O[C@@H]1CN(C)Cc1ccc(Cl)c(Cl)c1,93*,-5,40
C[C@@H]1CN([C@@H](C)CO)C(=O)c2cc(NC(=O)Nc3ccc(C(F)(F)F)cc3)ccc2O[C@H]1CN(C)C(=O)Nc1ccc(C(F)(F)F)cc1,105*,-7,10
COC(=O)CCS(=O)(=O)c1cccc2c(S(=O)(=O)CCC(=O)OC)cccc12,124*,0,-7
Cc1ccc(NC(=O)CCn2cnc3ccccc3c2=O)cc1C,4,1,nt
